Bioassay records as filed in PubChem.
Only a selection was taken, and hits are over-represented in it overall.
Autofluor counter: flagged as autofluorescent in microsphere protease counterscreen; compound autofluorescence counterscreen, microsphere flow cytometry; active compounds read high; actives 3.1% (n = 360,000); fluorescence intensity (test concentration not listed); in the data active = fluorescence intensity above about 16000; inconclusive = no clear call, values can overlap the other calls
BoNT-A LC inh2: blocks Botulinum neurotoxin A light chain protease | multiplex microsphere protease substrate cleavage, flow cytometry | inhibition, % at 10 µM | actives 0.17% (n = 360,000); also: plate controls were buffer without enzyme for full effect and enzyme alone for no effect
Anthrax LF prot: anthrax lethal factor protease inhibition. P15917. multiplex microsphere protease cleavage assay, LF. inhibition, % at 10 µM. actives 0.12% (n = 360,000). AID 588501; also: plate controls were buffer without enzyme for full effect and enzyme alone for no effect
BoNT-F LC inh: inhibitors of Botulinum neurotoxin F light chain protease; inhibition, % at 10 µM; actives 0.22% (n = 360,000); Multiplex microsphere protease cleavage assay, flow cytometry; AID 588497; in the data active = inhibition above about 35%, passing the limit was not always enough; inconclusive = no clear call, values can overlap the other calls; also: plate controls were buffer without enzyme for full effect and enzyme alone for no effect
TcdB GH inh: TcdB glycohydrolase inhibition. inhibition, % at 9.99 µM. actives 0.24% (n = 350,000). AID 652162. P18177. TcdB glycohydrolase enzymatic assay, plate reader; in the data active = inhibition above about 10%
Starred values were filed as active, the others as inactive; ? = inconclusive; / = no result shown. Rule as the data show it, unless noted: active = inhibition above about 30%; inconclusive = no clear call, values can overlap the other calls; inactive = below that.

SMILES	Autofluor counter	BoNT-A LC inh2	Anthrax LF prot	BoNT-F LC inh	TcdB GH inh
Cc1cc(C)nc(N2CCCC(C(=O)NCc3cccs3)C2)n1 (stereo unspecified)	21442*	3	-4	3	-2
O=C(C[C@H]1CC[C@@H]2[C@H](COC[C@H](O)CN2S(=O)(=O)c2ccccc2)O1)NCc1ccc2c(c1)OCO2	/	/	/	/	0
CCC(=O)N1[C@H](C(=O)NC2CCC2)[C@@H](CO)[C@@H]2Cn3c(ccc(-c4ccc(F)cc4)c3=O)[C@@H]21	/	/	/	/	-1
O=C(COc1ccccc1)Nc1ccc(S(=O)(=O)Nc2ncccn2)cc1	4732	0	-1	0	17*
COc1cc(C(=S)N2CCCCC2)ccc1OCC(=O)N1CCCC1	4046	0	-5	14	/
C[C@@H]1CCCCO[C@H](CN(C)CC2CCCCC2)[C@H](C)CN([C@@H](C)CO)C(=O)c2cc(NC(=O)Nc3ccc4c(c3)OCO4)ccc2O1	/	/	/	/	1
C[C@H](CO)N1C[C@H](C)[C@H](CN(C)C)Oc2ccc(NS(=O)(=O)c3cn(C)cn3)cc2CC1=O	/	/	/	/	0
S=C(NN=C(C1CC1)C1CC1)Nc1ccccc1	17259*	-2	-3	-5	/
O=C(Nc1cc(F)ccc1F)N[C@H]1CC[C@@H](CCn2cc(C3CCCC3)nn2)O[C@H]1CO	/	/	/	/	1
CCC(C)(C)NC(=O)C1CCN(c2nc(C)cc(C)n2)CC1	16929*	-1	-1	-1	/
Nc1nsnc1C(=O)NCCO	17466*	-3	-1	-5	4
CC(C)=CCCC(C)CN(C)CCc1ccccn1 (stereo unspecified)	21319*	6	1	10	/
CCN1[C@@H]2c3cccc(=O)n3C[C@@H]2[C@@H](CO)[C@@H]1C(=O)NC1Cc2ccccc2C1	/	/	/	/	-2
C=CCNc1cc(C(F)(F)F)nc(-c2ccccn2)n1	19805*	1	-1	1	/
O=C(CSc1cccc2cccnc12)N/N=C/c1ccc(O)cc1	3333	0	0	-3	20*
CCC(=O)N1C[C@@H](C)[C@@H](OC)CN(C)C(=O)c2cc(NC(=O)Nc3ccc(Cl)cc3)ccc2OC[C@@H]1C	/	/	/	/	0
COc1ccc2c3c(n(C)c2c1)[C@@H](CO)N(C(=O)c1cccc(F)c1)CC31CN(CC2CC2)C1	/	/	/	/	1
O=C(CCl)NCc1c(Cl)cccc1-n1cccc1	22575*	0	3	-3	3
O=C(C[C@H]1CC[C@@H](NS(=O)(=O)c2ccccc2)[C@@H](CO)O1)N1CCc2ccccc2C1	/	/	/	/	0
NC(=O)CSc1n[nH]c(-c2ccco2)n1	4282	0	3	-8	1
CCCNC(=O)N1[C@H](CO)[C@@H](c2ccccc2)[C@@H]1C#N	/	/	/	/	0
CCC(C)c1ccccc1NC(=O)c1cccnc1 (stereo unspecified)	23335*	-2	-5	-3	1
CCN(Cc1ccc2c(c1)OCCO2)S(=O)(=O)c1ccc(NC(C)=O)cc1	6718	-1	-8	-4	1
COc1ccc(CC(=O)Nc2cccc(-c3nnc(-c4ccc(C)cc4)o3)c2)cc1OC	6379	-1	-8	-14	1
CCOc1ccc(C(=O)N2CCC(C(=O)c3ccc4c(c3)OCCO4)CC2)cc1	17361*	1	1	0	/
SMILES	Autofluor counter	BoNT-A LC inh2	Anthrax LF prot	BoNT-F LC inh	TcdB GH inh
COc1ccccc1-c1c(C)nn2c(N)c(-c3ccccc3)cnc12	4105	1	-1	19	0
O=C/C(=C\Nc1ccccn1)c1nc2cc(Cl)ccc2o1	3820	1	-5	2	-1
COc1cccc(CNC(=O)C2CSC3(C)CCC(=O)N23)c1 (stereo unspecified)	17016*	12	3	29	0
CCc1ccc(-c2nc(CN3CCC(C(=O)NCCN(CC)c4ccccc4)CC3)c(C)o2)cc1	6106	0	-15	-15	/
O=c1c2ccccc2sn1-c1ccccc1F	3835	24	-2	-2	-1
Cc1ccccc1NC(=O)NCCCN1CCCC1	22559*	?	-1	1	/
CC(C)[C@H](N)c1nnc(SCc2ccc(Cl)cc2)o1	25032*	-2	-5	-5	/
O=C(O)c1c(Cl)c(Cl)c(Cl)c(Cl)c1C(=O)N1CCCC1	8073	1	-5	3	/
O=C(NCc1ccc2c(c1)OCO2)C1CCN(S(=O)(=O)N2CCCCC2)CC1	10814	0	2	3	/
Cc1nnc(SCC(=O)Nc2nsc(-c3ccccc3)n2)s1	21832*	-5	-6	-6	/
O=C(Nc1ccccc1N1CCCCC1)c1cccs1	24609*	-3	-3	-5	/
CCCCCCCCCCOC(=O)c1csc2nnsc12	20631*	?	-2	-3	0
CN(C)CCOc1ncnc2c1oc1ccccc12	18425*	3	0	3	/
Clc1ccc(CSc2ncn(-c3ccccc3)n2)cc1	21528*	-6	-1	-8	/
COc1ccccc1C(=O)NCCCn1cc(Br)c(C)n1	18046*	?	3	-3	1
CCCCNC(=O)OCCNC(=O)NC	18838*	?	-18	9	/
COc1ccc(C2CC(C(F)(F)F)n3nc(CO)c(Cl)c3N2)cc1OC (stereo unspecified)	16477*	0	-1	-2	/
NCCC(=O)N1c2ccccc2Sc2ccccc21	4134	-7	-14	-44	0
COc1ccccc1-c1nnc(SCC(=O)Nc2c(Cl)cccc2Cl)o1	19236*	3	-2	4	/
C/C=C/c1ccc([C@@H]2[C@H](CO)N(S(C)(=O)=O)C23CN(C(=O)CC)C3)cc1	/	/	/	/	-1
Cc1ccccc1OCC(O)Cn1c(=N)n(Cc2ccccc2)c2ccccc21 (stereo unspecified)	4759	0	-3	-4	1
Cc1cc(NC(=O)CSc2nc3ccsc3c(=O)n2CCCCC(=O)O)no1	16845*	-1	-2	0	2
COc1ccccc1-c1cnc2c(c1)C(=O)N([C@@H](C)CO)C[C@@H](C)[C@H](CN(C)C(=O)c1ccncc1)O2	/	/	/	/	0
COCCNc1c2c(nc3c(-c4ccccc4)c(C)nn13)CCCC2	23437*	-2	-2	-2	/
NC(=O)Cn1cc(/C=N\NS(=O)(=O)c2ccc(Cl)cc2)c2ccccc21	4503	-1	-1	-9	1
Cc1ccc(NC(=O)c2ccccc2)s1	24292*	-2	-2	-8	/
CC(C)(C)S(=O)(=O)c1cnc2c(-c3ccc(Cl)cc3)cnn2c1N	5860	0	1	-7	/
CN(C)S(=O)(=O)c1c(Cl)cccc1Cl	23563*	1	0	1	/
C[C@H](CO)N1C[C@H](C)[C@H](CN(C)C(=O)c2ccccc2)OCCCC[C@H](C)Oc2ccc(NC(=O)CCC(F)(F)F)cc2C1=O	/	/	/	/	0
CC(C)NC(=O)Nc1cccc2c1O[C@H](CN(C)C(=O)NC1CCCCC1)[C@@H](C)CN([C@@H](C)CO)C2=O	/	/	/	/	-1
